# Results taken from PubChem BioAssay (Tox21).
# “And” between values parts separate entries of the source, which are not always exact repeats. Identical values can stand only once. Inconclusive results are not listed. Where a structure was tested more than once in an assay, its records may differ in their call. The source made the active and inactive calls. Unless noted, calls follow the shape of the dose curve; as a rule, active = well fitted curve in the direction sought with a large enough effect in the repeat runs; inconclusive = weak or mixed curves; inactive = no such curve, though single readings can be large; an effect the other way counts as inactive or inconclusive.
# What was measured:
# [1] = target: Voltage-gated inwardly rectifying potassium channel KCNH2 (Homo sapiens) (UniProt Q12809); test: Human Ether-a-go-go-Related Gene (hERG) channel small molecule antagonists: fluorescence cell-based qHTS assay (AID 1671200); also: nearly all actives have a fitted effect of over 50% in size;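 as to activity change, negative = inhibition: hERG-expressing U2OS cells given a thallium stimulus after FluxOR II dye loading; series mostly up to about 77 µM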
# Chain of Voltage-gated inwardly rectifying potassium channel KCNH2 (Homo sapiens) (Q12809 whole entry, looked up): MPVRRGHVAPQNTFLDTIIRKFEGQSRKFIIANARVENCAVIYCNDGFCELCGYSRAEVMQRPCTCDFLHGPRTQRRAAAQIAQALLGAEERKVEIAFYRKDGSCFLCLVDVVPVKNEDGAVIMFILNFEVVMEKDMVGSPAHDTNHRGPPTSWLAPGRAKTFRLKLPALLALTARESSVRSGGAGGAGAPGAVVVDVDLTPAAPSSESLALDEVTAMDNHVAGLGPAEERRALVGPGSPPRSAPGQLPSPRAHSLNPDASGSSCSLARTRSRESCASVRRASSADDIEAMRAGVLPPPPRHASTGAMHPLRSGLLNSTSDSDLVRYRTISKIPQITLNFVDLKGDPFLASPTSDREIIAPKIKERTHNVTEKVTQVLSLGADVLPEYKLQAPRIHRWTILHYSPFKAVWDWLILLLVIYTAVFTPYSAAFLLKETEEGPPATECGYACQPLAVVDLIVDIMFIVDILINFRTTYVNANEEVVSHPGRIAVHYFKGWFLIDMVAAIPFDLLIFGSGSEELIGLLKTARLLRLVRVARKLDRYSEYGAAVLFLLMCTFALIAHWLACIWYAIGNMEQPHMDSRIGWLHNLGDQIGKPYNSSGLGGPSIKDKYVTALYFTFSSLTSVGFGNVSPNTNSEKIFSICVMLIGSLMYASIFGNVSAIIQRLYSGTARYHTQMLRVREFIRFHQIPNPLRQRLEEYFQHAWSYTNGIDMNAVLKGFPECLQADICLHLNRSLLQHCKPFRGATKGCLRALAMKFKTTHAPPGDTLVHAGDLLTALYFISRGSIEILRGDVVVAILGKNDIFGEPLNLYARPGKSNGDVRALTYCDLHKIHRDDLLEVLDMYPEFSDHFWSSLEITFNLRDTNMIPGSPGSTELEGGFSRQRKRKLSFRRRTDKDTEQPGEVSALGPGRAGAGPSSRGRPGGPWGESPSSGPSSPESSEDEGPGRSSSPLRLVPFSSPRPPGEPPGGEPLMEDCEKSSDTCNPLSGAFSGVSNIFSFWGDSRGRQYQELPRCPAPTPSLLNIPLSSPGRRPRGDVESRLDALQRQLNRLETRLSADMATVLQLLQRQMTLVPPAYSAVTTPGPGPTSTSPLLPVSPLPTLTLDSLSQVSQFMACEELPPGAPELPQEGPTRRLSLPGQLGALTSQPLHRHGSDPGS
# How it was run: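 Quantitative HTS in hERG-U2OS cells: thallium entry through the channel reports activity, read as continuous 480/540 nm fluorescence over 2 min after stimulus addition.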
# [2] = target: Acetylcholinesterase (Homo sapiens) (UniProt P22303); test: Acetylcholinesterase (AChE) small molecule antagonists: enzyme-based qHTS assay with human liver microsomes (AID 1347399; calls by dose curve; also: nearly all actives have a fitted effect of over 60% in size); details: Potency: qHTS inhibition
# Chain of Acetylcholinesterase (Homo sapiens) (P22303 whole entry, looked up): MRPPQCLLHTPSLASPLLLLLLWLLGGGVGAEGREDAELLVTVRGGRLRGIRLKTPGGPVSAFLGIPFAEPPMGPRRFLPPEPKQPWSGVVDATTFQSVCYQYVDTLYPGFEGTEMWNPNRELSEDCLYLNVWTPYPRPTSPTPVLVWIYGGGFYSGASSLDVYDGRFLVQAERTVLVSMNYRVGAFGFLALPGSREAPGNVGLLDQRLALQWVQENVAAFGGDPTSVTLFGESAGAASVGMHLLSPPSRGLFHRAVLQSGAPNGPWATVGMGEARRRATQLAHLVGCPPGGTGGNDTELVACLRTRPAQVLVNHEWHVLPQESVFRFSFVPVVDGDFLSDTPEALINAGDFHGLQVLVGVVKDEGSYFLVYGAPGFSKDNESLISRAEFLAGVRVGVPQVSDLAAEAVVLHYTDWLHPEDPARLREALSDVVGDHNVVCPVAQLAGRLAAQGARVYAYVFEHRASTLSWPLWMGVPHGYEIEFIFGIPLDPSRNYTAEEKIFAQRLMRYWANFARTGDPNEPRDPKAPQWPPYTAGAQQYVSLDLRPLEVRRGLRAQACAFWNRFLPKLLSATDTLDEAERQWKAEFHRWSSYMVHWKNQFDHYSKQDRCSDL
# How it was run: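 Recombinant human AChE (50 mU/mL in the enzyme mix) and human liver microsomes (0.25 mg/mL final) were preincubated with compound and NADPH (0.25 mg/mL final) for 30 min at 37 C. Acetylthiocholine/DTNB was then added; thiocholine was read colorimetrically after 10 min at room temperature.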
# [3] = target: Cytochrome P450 2D6 (Homo sapiens) (UniProt P10635); test: Cytochrome P450 Family 2 Subfamily D Member 6 (CYP2D6) small molecule antagonists: luciferase reporter qHTS assay (AID 1671196); also: nearly all actives have a fitted effect of over 50% in size; as to activity change, negative = inhibition: series mostly up to about 120 µM
# Chain of Cytochrome P450 2D6 (Homo sapiens) (P10635 whole entry, looked up): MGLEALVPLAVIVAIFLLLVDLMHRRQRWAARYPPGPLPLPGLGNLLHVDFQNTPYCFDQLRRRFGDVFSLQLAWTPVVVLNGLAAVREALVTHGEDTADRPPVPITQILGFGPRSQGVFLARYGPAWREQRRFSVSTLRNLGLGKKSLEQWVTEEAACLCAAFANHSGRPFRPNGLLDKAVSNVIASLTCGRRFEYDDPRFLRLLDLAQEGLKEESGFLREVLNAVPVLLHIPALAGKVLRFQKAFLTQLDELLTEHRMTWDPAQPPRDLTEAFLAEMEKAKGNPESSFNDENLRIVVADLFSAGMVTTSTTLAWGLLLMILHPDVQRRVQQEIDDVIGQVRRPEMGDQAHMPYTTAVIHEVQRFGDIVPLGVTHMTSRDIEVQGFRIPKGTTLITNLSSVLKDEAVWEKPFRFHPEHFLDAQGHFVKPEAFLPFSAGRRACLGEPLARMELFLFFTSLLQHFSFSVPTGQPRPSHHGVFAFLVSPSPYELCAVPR
# How it was run: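 Each well received CYP2D6 with its proluciferin substrate and chemical, sat 10 min, then got NADPH regeneration solution for 1 h at room temperature. Luminescence in RLU served as the activity measure.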
# [4] = target: Cytochrome P450 2C19 (Homo sapiens) (UniProt P33261); test: Cytochrome P450 Family 2 Subfamily C Member 19 (CYP2C19) small molecule antagonists: luciferase reporter qHTS assay (AID 1671197); also: nearly all actives have a fitted effect of over 65% in size; as to activity change, negative = inhibition: series mostly up to about 120 µM
# Chain of Cytochrome P450 2C19 (Homo sapiens) (P33261 whole entry, looked up): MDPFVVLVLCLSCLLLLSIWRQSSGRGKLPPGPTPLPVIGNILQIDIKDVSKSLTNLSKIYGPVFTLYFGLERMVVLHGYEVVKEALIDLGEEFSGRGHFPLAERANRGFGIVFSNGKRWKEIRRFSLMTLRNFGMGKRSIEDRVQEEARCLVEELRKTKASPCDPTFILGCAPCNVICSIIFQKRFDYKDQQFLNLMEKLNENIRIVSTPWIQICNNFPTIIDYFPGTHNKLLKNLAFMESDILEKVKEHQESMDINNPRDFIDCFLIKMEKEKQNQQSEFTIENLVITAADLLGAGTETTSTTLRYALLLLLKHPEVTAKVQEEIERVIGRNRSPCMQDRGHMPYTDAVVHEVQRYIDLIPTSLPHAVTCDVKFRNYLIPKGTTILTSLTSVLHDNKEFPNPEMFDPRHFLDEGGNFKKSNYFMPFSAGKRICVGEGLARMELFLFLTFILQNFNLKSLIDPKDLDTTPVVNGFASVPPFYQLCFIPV
# How it was run: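 CYP2C19 P450-Glo, 1536-well qHTS. Cpd + enzyme/proluciferin substrate 10 min RT; + NADPH regen, 37C 1 h; stop with luciferin detection reagent, 20 min RT, luminescence (RLU). Pos ctrl ketoconazole.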
# [5] = target: Cytochrome P450 2C9 (Homo sapiens) (UniProt P11712); test: Cytochrome P450 Family 2 Subfamily C Member 9 (CYP2C9) small molecule antagonists: luciferase reporter qHTS assay (AID 1671198); also: nearly all actives have a fitted effect of over 50% in size; as to activity change, negative = inhibition: series mostly up to about 120 µM
# Chain of Cytochrome P450 2C9 (Homo sapiens) (P11712 whole entry, looked up): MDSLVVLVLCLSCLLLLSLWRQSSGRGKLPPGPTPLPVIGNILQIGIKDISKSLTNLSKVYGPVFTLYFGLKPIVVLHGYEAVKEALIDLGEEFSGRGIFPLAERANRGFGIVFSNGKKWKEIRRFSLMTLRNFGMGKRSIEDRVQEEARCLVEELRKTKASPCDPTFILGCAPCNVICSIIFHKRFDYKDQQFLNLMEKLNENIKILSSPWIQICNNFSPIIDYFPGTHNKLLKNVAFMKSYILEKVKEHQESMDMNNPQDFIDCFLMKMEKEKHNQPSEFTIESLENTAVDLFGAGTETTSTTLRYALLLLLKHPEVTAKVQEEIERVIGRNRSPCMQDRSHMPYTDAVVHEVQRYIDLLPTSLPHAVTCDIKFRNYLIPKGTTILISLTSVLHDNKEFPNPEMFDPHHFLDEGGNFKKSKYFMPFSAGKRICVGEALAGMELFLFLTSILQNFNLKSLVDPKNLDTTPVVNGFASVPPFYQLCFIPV
# How it was run: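 Enzyme-substrate mix preincubated with compound 10 min at room temperature; reaction started with NADPH regeneration solution, 1 h 37C. Luminescent luciferin product read after 20 min detection reagent.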
# [6] = target: Cytochrome P450 1A2 (Homo sapiens) (UniProt P05177); test: Cytochrome P450 Family 1 Subfamily A Member 2 (CYP1A2) small molecule antagonists: luciferase reporter qHTS assay (AID 1671199); also: nearly all actives have a fitted effect of over 50% in size; as to activity change, negative = inhibition: series mostly up to about 120 µM
# Chain of Cytochrome P450 1A2 (Homo sapiens) (P05177 whole entry, looked up): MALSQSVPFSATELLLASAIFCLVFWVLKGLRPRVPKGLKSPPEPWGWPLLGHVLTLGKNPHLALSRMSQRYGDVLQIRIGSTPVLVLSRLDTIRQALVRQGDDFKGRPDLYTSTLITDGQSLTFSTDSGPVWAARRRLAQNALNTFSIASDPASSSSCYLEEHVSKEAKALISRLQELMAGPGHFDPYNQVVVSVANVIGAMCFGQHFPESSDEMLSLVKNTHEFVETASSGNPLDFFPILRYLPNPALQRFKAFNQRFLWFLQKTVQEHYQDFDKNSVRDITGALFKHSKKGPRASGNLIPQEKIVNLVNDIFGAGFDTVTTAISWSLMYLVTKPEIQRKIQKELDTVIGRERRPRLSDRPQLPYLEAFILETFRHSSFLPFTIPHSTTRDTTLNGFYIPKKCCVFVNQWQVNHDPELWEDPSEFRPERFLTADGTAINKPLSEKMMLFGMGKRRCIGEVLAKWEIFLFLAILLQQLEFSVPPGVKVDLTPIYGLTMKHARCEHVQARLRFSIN
# How it was run: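 Enzymatic CYP1A2 assay, human, luminescent: 10 min compound–enzyme–substrate preincubation, 1 h NADPH-dependent turnover, 20 min detection step, room temperature throughout. Reduced light indicates lower CYP1A2 activity.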
# [7] = target: Cytochrome P450 3A4 (Homo sapiens) (UniProt P08684); test: Cytochrome P450 Family 3 Subfamily A Member 4 (CYP3A4) small molecule antagonists: luciferase reporter qHTS assay (AID 1671201); also: nearly all actives have a fitted effect of over 50% in size; as to activity change, negative = inhibition: series mostly up to about 120 µM
# Chain of Cytochrome P450 3A4 (Homo sapiens) (P08684 whole entry, looked up): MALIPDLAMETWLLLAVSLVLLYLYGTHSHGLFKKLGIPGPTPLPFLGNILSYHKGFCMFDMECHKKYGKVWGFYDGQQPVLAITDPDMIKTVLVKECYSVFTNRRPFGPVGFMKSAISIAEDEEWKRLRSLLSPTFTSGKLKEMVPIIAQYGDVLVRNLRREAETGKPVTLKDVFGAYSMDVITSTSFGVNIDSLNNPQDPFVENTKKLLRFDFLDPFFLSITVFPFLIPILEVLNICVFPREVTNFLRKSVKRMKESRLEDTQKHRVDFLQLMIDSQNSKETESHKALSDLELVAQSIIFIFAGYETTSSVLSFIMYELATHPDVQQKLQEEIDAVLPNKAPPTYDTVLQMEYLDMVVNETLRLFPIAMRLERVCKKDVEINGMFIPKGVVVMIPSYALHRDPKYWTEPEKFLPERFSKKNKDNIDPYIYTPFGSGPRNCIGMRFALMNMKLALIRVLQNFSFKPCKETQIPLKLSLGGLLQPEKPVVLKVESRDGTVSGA
# How it was run: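 Inhibition of CYP3A4 is measured as loss of light: the enzyme converts a proluciferin substrate to luciferin, detected luminescently. Reaction ran 1 h at room temperature with NADPH regeneration after a 10 min compound preincubation.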
# % is scaled to controls: 0 for no effect and ±100 for the full control effect; potency is read from the fitted curve at half-maximal effect.
smiles,measurement,setting,value
c1ccc(OCC2CO2)cc1 (stereo not given),Potency,[1],inactive
CC(C)CC(C)Nc1ccc(Nc2ccccc2)cc1 (stereo not given),Potency,[2],inactive
same,Potency,[3],2.78 µM (active)
same,Potency,[4],0.698 µM (active)
same,Potency,[5],3.5 µM (active)
same,Potency,[6],22.1 µM (active)
same,Potency,[1],24.1 µM (active)
same,Potency,[7],31.2 µM (active)
CCCN(CCC)c1c([N+](=O)[O-])cc(S(N)(=O)=O)cc1[N+](=O)[O-],Potency,[2],inactive
same,Potency,[4],37.9 µM (active)
same,Potency,[5],5.12 µM (active)
same,Potency,[6],51.2 µM (active)
same,Potency,[7],21.3 µM (active)
CC(=O)[O-].[Tl+],Potency,[1],inactive
CS(=O)(=O)c1ccc(C(=O)C2C(=O)CCCC2=O)c([N+](=O)[O-])c1,Potency,[2],inactive
same,Potency,[4],72.3 µM (active)
same,Potency,[6],50.3 µM (active)
same,Potency,[1],inactive
same,Potency,[7],inactive
CCOP(=S)(OCC)SCS(=O)(=O)C(C)(C)C,Potency,[2],8.94 µM (active)
same,Potency,[4],1.78 µM (active)
same,Potency,[5],5.64 µM (active)
same,Potency,[6],44.8 µM (active)
same,Potency,[1],inactive
CC(C)(C)C(O)/C(=C\c1ccc(Cl)cc1Cl)n1cncn1 (stereo not given),Potency,[2],inactive
same,Potency,[3],34.2 µM (active)
same,Potency,[4],0.0342 µM (active)
same,Potency,[5],4.83 µM (active)
same,Potency,[6],38.4 µM (active)
CC(=O)/C=C/c1ccc2c(c1)OCO2,Potency,[2],inactive
same,Potency,[3],25.3 µM (active)
same,Potency,[4],14.2 µM (active)
same,Potency,[5],8.01 µM (active)
same,Potency,[6],0.226 µM (active)
same,Potency,[1],inactive
same,Potency,[7],2.53 µM (active)
c1ccc2c(c1)[nH]c1cnccc12,Potency,[2],inactive
same,Potency,[3],7.11 µM (active)
same,Potency,[4],31.8 µM (active)
same,Potency,[5],31.8 µM (active)
same,Potency,[6],7.98 µM (active)
same,Potency,[1],inactive
same,Potency,[7],31.8 µM (active)
CN(C)C(=S)S,Potency,[1],inactive
Cc1ccc(OP(=O)(Oc2ccccc2)Oc2ccccc2)cc1,Potency,[3],inactive
same,Potency,[4],3.22 µM (active)
same,Potency,[5],6.42 µM (active)
same,Potency,[6],11.4 µM (active)
same,Potency,[1],24.9 µM (active)
same,Potency,[7],inactive
CC(C)Oc1cccc(NC(=O)c2ccccc2C(F)(F)F)c1,Potency,[2],inactive
same,Potency,[4],3.99 µM (active)
same,Potency,[5],13 µM (active)
same,Potency,[6],10.6 µM (active)
same,Potency,[1],50.4 µM (active)
C=CCC1=C(C)C(OC(=O)C2C(C=C(C)C)C2(C)C)CC1=O (stereo not given),Potency,[2],inactive
same,Potency,[4],1.69 µM (active)
same,Potency,[6],25.9 µM (active)
same,Potency,[1],29.2 µM (active)
COc1cc(N)c(Cl)cc1C(=O)NC1CN2CCC1CC2 (stereo not given),Potency,[3],13.8 µM (active)
same,Potency,[6],inactive
same,Potency,[7],inactive
ClC1=C(Cl)[C@]2(Cl)[C@@H]3[C@@H]4C[C@@H]([C@H]5O[C@@H]45)[C@@H]3[C@@]1(Cl)C2(Cl)Cl,Potency,[2],inactive
same,Potency,[3],25.2 µM (active)
same,Potency,[4],3.17 µM (active)
CC[C@H]1C[C@@H]2C[C@H]3c4[nH]c5ccc(OC)cc5c4CCN(C2)[C@@H]13,Potency,[2],inactive
same,Potency,[3],0.698 µM (active)
same,Potency,[6],44.1 µM (active)
COc1ccc([N+](=O)[O-])cc1O,Potency,[2],inactive
same,Potency,[1],inactive
same,Potency,[7],inactive
CCCCCCCCCCCCCCCC[N+](C)(C)C,Potency,[3],862 nM (active) and 1.42 µM (active) and 1.38 µM (active)
same,Potency,[4],79.6 µM (active) and inactive
same,Potency,[5],inactive
same,Potency,[6],inactive and 79.6 µM (active)
same,Potency,[1],16.8 µM (active) and 21.9 µM (active) and 16.9 µM (active)
same,Potency,[7],inactive
[Cd+2].[Cl-].[Cl-],Potency,[1],inactive
CC(=O)[O-].CC(=O)[O-].O.O.[Cd+2],Potency,[1],inactive
CCOCCOC(C)=O,Potency,[2],inactive
same,Potency,[3],71 µM (active)
same,Potency,[4],79.6 µM (active)
same,Potency,[6],43.5 µM (active)
same,Potency,[1],inactive
CN(C)C(=S)[S-].CN(C)C(=S)[S-].[Cu+2],"activity change, negative = inhibition",[1],-11.4% [at 15.8 µM] (inactive)
O=C(CCCN1CCC2(CC1)C(=O)NCN2c1ccccc1)c1ccc(F)cc1,Potency,[2],inactive
same,Potency,[3],0.977 µM (active)
same,Potency,[4],inactive
same,Potency,[6],inactive
same,Potency,[1],1.2 µM (active)
same,Potency,[7],inactive
COc1cccc(C(=O)CCN[C@@H](C)[C@H](O)c2ccccc2)c1,Potency,[3],1.38 µM (active)
same,Potency,[4],21.9 µM (active)
same,Potency,[5],27.5 µM (active)
same,Potency,[6],24.5 µM (active)
same,Potency,[1],inactive
CCCSP(=O)(OCC)SCCC,Potency,[1],inactive
O=[N+]([O-])O.O=[N+]([O-])O.[Cd],Potency,[1],inactive
O=CC(Br)(Br)Br,Potency,[2],inactive
same,Potency,[3],inactive
same,Potency,[5],14.1 µM (active)
same,Potency,[6],28.2 µM (active)
same,Potency,[1],inactive
CC(C)CBr,Potency,[2],inactive
same,Potency,[3],inactive
same,Potency,[6],inactive
same,Potency,[1],inactive
same,Potency,[7],inactive
CN(C)[C@@H]1C(=O)C(C(N)=O)=C(O)[C@@]2(O)C(=O)C3=C(O)c4c(O)ccc(Cl)c4[C@@](C)(O)[C@H]3C[C@@H]12,Potency,[1],inactive
C[C@@H]1CC[C@@]2(OC1)O[C@H]1[C@@H](O)[C@H]3[C@@H]4CC[C@H]5C[C@@H](O[C@@H]6O[C@H](CO)[C@H](O[C@@H]7O[C@H](CO)[C@@H](O)[C@H](O[C@@H]8OC[C@@H](O)[C@H](O)[C@H]8O)[C@H]7O[C@@H]7O[C@H](CO)[C@@H](O)[C@H](O[C@@H]8O[C@H](CO)[C@@H](O)[C@H](O)[C@H]8O)[C@H]7O)[C@H](O)[C@H]6O)[C@H](O)C[C@]5(C)[C@H]4CC[C@]3(C)[C@H]1[C@@H]2C,Potency,[2],inactive
same,Potency,[3],inactive
same,Potency,[4],inactive
same,Potency,[5],inactive
same,Potency,[6],inactive
same,Potency,[1],11.6 µM (active)
CCSC(C)CC1CC(=O)C(/C(CC)=N/OC/C=C/Cl)=C(O)C1 (stereo not given),Potency,[2],inactive
same,Potency,[4],9.77 µM (active)
same,Potency,[1],inactive
CN(C)CCc1c[nH]c2cccc(O)c12,Potency,[2],inactive
same,Potency,[3],7.03 µM (active)
same,Potency,[4],19.8 µM (active)
same,Potency,[5],7.89 µM (active)
same,Potency,[1],inactive
CC(C)CCCCCCCOP(=O)(Oc1ccccc1)Oc1ccccc1,Potency,[2],inactive
same,Potency,[4],6.36 µM (active)
same,Potency,[5],6.36 µM (active)
same,Potency,[6],28.4 µM (active)
CCCCCCCCCCCCCCCC[n+]1ccccc1,Potency,[2],inactive
same,Potency,[4],inactive
same,Potency,[6],inactive
FC(F)(F)c1cccc(C2=CCN(CCc3ccc4ccccc4c3)CC2)c1,Potency,[3],0.195 µM (active)
same,Potency,[4],inactive
same,Potency,[5],inactive
same,Potency,[1],1.69 µM (active)
same,Potency,[7],inactive
